Test results published in article PMC12670160, “A drug-repurposing screen of FDA- and EMA-approved drugs identifies two NF-κB inhibitors active against eumycetoma” (Journal of Antimicrobial Chemotherapy, 2025).
Structures can show the parent of a compound that is named as a salt. Where two headings read alike, the source gives them in different places. About 130 (2.5%) of roughly 5,300 compounds showed an effect of 50% or more. The entries come from a sample that favours strong results as a whole.

System: M. mycetomatis strain mm55
Conditions: 96 h, 2 µM

COC(=O)/C=C/C(=O)N[C@@H]1CC[C@@]2(O)[C@H]3Cc4ccc(O)c5c4[C@@]2(CCN3CC2CC2)[C@H]1O5 [ONC0001459, betafunaltrexamine]
% viability (m. mycetomatis hyphae): 48.02%

COc1ccc(C(=O)c2c(C)n(CCN3CCOCC3)c3cc(I)ccc23)cc1 [ONC0003455, am630 iodopravadoline]
% viability (m. mycetomatis hyphae): 49.32%

Ic1cncc(OC[C@@H]2CCN2)c1 [ONC0001838, 5iodoa85380]
% viability (m. mycetomatis hyphae): 120.9%

O=C(O)Cc1cccnc1C(=O)O [ONC0001551, homoquinolinicacid]
% viability (m. mycetomatis hyphae): 85.08%

Cc1cccc(C)c1N=C1NCCCS1 [ONC0000628, xylazine]
% viability (m. mycetomatis hyphae): 103.4%

Cc1ccccc1-n1c(CF)nc2ccc(N)cc2c1=O [ONC0003405, afloqualone]
% viability (m. mycetomatis hyphae): 71.52%

Cc1[nH]c2ccc(O)cc2c1CCN [ONC0000021, 2methyl5hydroxytryptamine]
% viability (m. mycetomatis hyphae): 80.31%

NC(=S)N/N=C/c1coc2ccccc2c1=O [ONC0001578, fpa124]
% viability (m. mycetomatis hyphae): 55.38%

CN(C)CCNc1nc2cc(O)ccc2c2c1C(=O)c1ccccc1-2 [ONC0002255, tas103 dihydrochloride]
% viability (m. mycetomatis hyphae): 114.4%

COc1ccc(C(=O)c2c(C)n(CCN3CCOCC3)c3ccccc23)cc1 [ONC0001936, pravadoline]
% viability (m. mycetomatis hyphae): 72.97%

COC(=O)C1=C(C)NC(C)=C(C(=O)OCCCN2CCC(c3ccccc3)(c3ccccc3)CC2)[C@@H]1c1cccc([N+](=O)[O-])c1 [ONC0000198, dexniguldipine]
% viability (m. mycetomatis hyphae): 76.6%

CC(=O)O[C@H]1CC[C@@]2(C)C(=CCC3C2CC[C@]2(C)C(=O)CCC32)C1 (stereo partly shown) [ONC0003269, prasterone acetate]
% viability (m. mycetomatis hyphae): 44.2%

O=C(C[S+]([O-])C(c1ccccc1)c1ccccc1)NO (stereo not shown) [ONC0001184, adrafinil]
% viability (m. mycetomatis hyphae): 106.5%

COc1ccsc1CNCC[C@@]1(c2ccccn2)CCOC2(CCCC2)C1 [ONC0001391, oliceridine hydrochloride]
% viability (m. mycetomatis hyphae): 102.3%

CC(C)CC(N)C1(c2ccc(Cl)cc2)CCC1 (stereo not shown) [ONC0002665, bts54505]
% viability (m. mycetomatis hyphae): 62.54%

CN(C(=O)/C=C/c1ccoc1)[C@@H]1CC[C@@]2(O)[C@H]3Cc4ccc(O)c5c4[C@@]2(CCN3CC2CC2)[C@H]1O5 [ONC0001145, nalfurafine hydrochloride]
% viability (m. mycetomatis hyphae): 84.21%

C=C(C)[C@@H]1[C@H]2OC(=O)[C@H]1[C@]1(O)C[C@H]3O[C@]34C(=O)O[C@H]2[C@]14C [ONC0004797, picrotoxinin]
% viability (m. mycetomatis hyphae): 48.22%

Oc1ccc2c3c1O[C@H]1[C@@H](O)CC[C@@]4(O)[C@@H](C2)N(CC2CCC2)CC[C@]314 [ONC0002017, nalbuphinehcl]
% viability (m. mycetomatis hyphae): 86.82%

Clc1ccc(CO/N=C(\Cn2ccnc2)c2ccc(Cl)cc2Cl)c(Cl)c1 [Oxiconazole nitrate]
% viability (m. mycetomatis hyphae): 0.8852%

Oc1ccc2c3c1O[C@H]1c4[nH]c5ccccc5c4C[C@@]4(O)[C@@H](C2)N(CC2CC2)CC[C@]314 [ONC0001519, naltrindole]
% viability (m. mycetomatis hyphae): 93.26%

Cc1ncc(OC[C@@]2(c3cccc(F)c3)C[C@H]2C(=O)Nc2ccc(F)cn2)c(C)n1 [ONC0001232, lemborexant]
% viability (m. mycetomatis hyphae): 126.3%

CC(=O)NCCCOc1ccc(C(=O)N2CCC(N3C(=O)CCc4ccccc43)CC2)cc1 [ONC0002419, fuscoside]
% viability (m. mycetomatis hyphae): 92.96%

COc1cc2cc(c1Cl)N(C)C(=O)C[C@H](OC(=O)C(C)C)[C@]1(C)O[C@H]1[C@H](C)[C@@H]1C[C@@](O)(NC(=O)O1)[C@H](OC)/C=C/C=C(\C)C2 [ONC0000769, ansamitocin p3]
% viability (m. mycetomatis hyphae): 44.45%

OCC(O)[C@H]1O[C@@H]2O[C@H](C(Cl)(Cl)Cl)O[C@@H]2[C@H]1O (stereo partly shown) [ONC0004285, chloralose]
% viability (m. mycetomatis hyphae): 88.6%

Oc1ccc2c3c1O[C@H]1c4[nH]c5c(c4C[C@@]4(O)[C@@H](C2)N(CC2CC2)CC[C@]314)C[C@@]1(O)[C@H]2Cc3ccc(O)c4c3[C@@]1(CCN2CC1CC1)[C@H]5O4 [ONC0002653, norbinaltorphiminedihydrochloride]
% viability (m. mycetomatis hyphae): 66%

C=CCN1CC[C@@]2(C)c3cc(O)ccc3C[C@H]1[C@H]2C [ONC0000854, skf10047]
% viability (m. mycetomatis hyphae): 56.88%

O=C1NC(=S)NC(=O)C1C(=O)Nc1ccccc1 [ONC0002959, merbarone]
% viability (m. mycetomatis hyphae): 104.2%

OC1(c2ccc(Cl)cc2)c2ccccc2C2=NCCN21 (stereo not shown) [ONC0005297, mazindol]
% viability (m. mycetomatis hyphae): 110.5%

CC(C)(O)[C@H]1[C@@H]2OC(=O)[C@@H]1[C@]1(O)C[C@H]3O[C@]34C(=O)O[C@H]2[C@]14C [ONC0002779, picrotin]
% viability (m. mycetomatis hyphae): 109.3%

Cc1ccc2c(c1)[C@]13CCCC[C@@H]1[C@H](C2)N(C)CC3 [ONC0001964, dimemorfan]
% viability (m. mycetomatis hyphae): 96.79%

c1ccc(CC(c2ccccc2)N2CCCCC2)cc1 (stereo not shown) [ONC0000060, 112diphenylethylpiperidine]
% viability (m. mycetomatis hyphae): 45.07%

CC(=O)[C@H]1CC[C@H]2[C@@H]3CC[C@@H]4C[C@H](O)CC[C@]4(C)[C@H]3CC[C@]12C [ONC0001671, allopregnanolone]
% viability (m. mycetomatis hyphae): 102.1%

O=C1C=C2C=C[C@@H]3C[C@@]2(O1)[C@H]1CCCCN31 [ONC0004197, securinine]
% viability (m. mycetomatis hyphae): 79.41%

COC(=O)CC[C@@H]1N=C(c2ccccn2)c2cc(Br)ccc2-n2c(C)cnc21 [ONC0001123, remimazolam benzenesulfonate]
% viability (m. mycetomatis hyphae): 82.85%

Oc1ccc2c3c1O[C@H]1c4oc5ccccc5c4C[C@@]4(O)[C@@H](C2)N(CC2CC2)CC[C@]314 [ONC0001439, naltriben]
% viability (m. mycetomatis hyphae): 49.95%

C[C@]12CC[C@H](O)C[C@@H]1CC[C@@H]1[C@H]2CC[C@]2(C)C(=O)CC[C@@H]12 [ONC0005247, epiandrosterone 3androsterone]
% viability (m. mycetomatis hyphae): 106.6%

C[C@@H](N)C(=O)N[C@@H](CO)C(=O)N[C@H](C(=O)N[C@H](C(=O)N[C@H](C(=O)N[C@@H](CC(N)=O)C(=O)N[C@@H](Cc1ccc(O)cc1)C(=O)N[C@H](C(N)=O)[C@@H](C)O)[C@@H](C)O)[C@@H](C)O)[C@@H](C)O [ONC0001968, dapta]
% viability (primary screen, metabolic activity vs growth control, inhibitor): 96.08%

CC(=O)O[C@H]1CC[C@@]2(C)C(=CC(=O)[C@@H]3[C@@H]2CC[C@]2(C)C(=O)CC[C@@H]32)C1 [ONC0002730, 7oxodehydroepiandrosterone acetate]
% viability (m. mycetomatis hyphae): 95.04%

OCC(Br)(Br)Br [ONC0003374, 222tribromoethanol]
% viability (m. mycetomatis hyphae): 70.94%

O=C(Nc1ccccc1F)N[C@H]1N=C(c2ccccc2)c2ccccc2NC1=O [ONC0000966, rsv604]
% viability (m. mycetomatis hyphae): 70.36%
